Reference: PubChem BioAssay
Calls of active or inactive are those of the source.

Legend:
[1] = biological target: Albumin (Bos taurus) (UniProt P02769); experiment: bovine serum albumin binders on microarray, profiling panel, artefact control for SMM control protein annotation, biochemical, small-molecule microarray, Alexa647 label, 635/667 nm fluorescence (AID 1118); conditions: BSA-A647 binding, fluorescence 635 nm, higher = more signal;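 also: score merges 667 nm emission intensity and signal-to-noise per printed compound spot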
[2] = small-molecule microarray binders of probe aXIP, primary screen, biochemical, NeuroSMM set, 635/667 nm fluorescence (AID 1119); conditions: higher = more signal, called active from +8 up or from −8 down;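 also: probe is the protein aXip251-270 applied at 1 µg/mL to compound-printed slides; binding of probe to printed compounds measured as 667 nm fluorescence plus signal to noise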
[3] = small-molecule binders of probe aNOTCH3, primary screen, biochemical, small-molecule microarray, 635/667 nm fluorescence (AID 1120); conditions: higher = more signal;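 also: probe is a biotin-tagged antibody raised against NOTCH3 rather than NOTCH3 protein; score merges spot fluorescence near 667 nm with spot signal to noise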
[4] = small-molecule binders of probe aNOTCH2, primary screen, biochemical, small-molecule microarray, 635/667 nm fluorescence (AID 1121); conditions: higher = more signal;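 also: score merges feature fluorescence read at 667 nm with its signal to noise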
[5] = biological target: Carbonic anhydrase 2 (Homo sapiens) (UniProt P00918); experiment: CAII small-molecule binders, profiling panel, biochemical, small-molecule microarray, Alexa647-labelled CAII (AID 1122); conditions: CAII-A647 binding fluorescence, higher = more signal
[6] = COS7 lysate on small-molecule microarray, probe aHis, 635 nm (AID 1123); conditions: COS7 cell lysate, fluorescence, higher = more signal;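 also: z-score combines 667nm fluorescence intensity with signal-to-noise per printed compound spot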
[7] = compound binding in COS7 lysate, probe aLAP1, primary screen, cell lysate, small-molecule microarray (AID 1124); conditions: probe aLAP1, fluorescence, higher = more signal;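 also: lysate comes from COS7 cells expressing LAP1 and is applied at 0.3 µg/mL; score merges spot fluorescence near 667 nm with signal-to-noise over triplicate slides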
[8] = system: Sam68 (KHDRBS1); experiment: Sam68 small-molecule binders, primary screen, biochemical, small-molecule microarray, 635 nm fluorescence (AID 1125); conditions: small-molecule microarray binding, higher = more signal;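 also: score merges 667 nm channel intensity with signal to noise over triplicate slides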
[9] = system: Chordin-like protein 2 (CHRDL2); experiment: CHRDL2 small-molecule binders, primary screen, biochemical, small-molecule microarray, 635 nm fluorescence (AID 1126); conditions: small-molecule microarray binding, fluorescence 635 nm; higher = more signal;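 also: printed compound slides probed with Chrdl2 protein at 4 µg/mL for 1 h at 4 C; score merges 667 nm emission intensity with signal to noise over three replicate slides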
[10] = biological target: Concanavalin-A (Canavalia ensiformis) (UniProt P02866); experiment: ConA small-molecule binders, primary screen, artefact control for SMM control protein annotation, biochemical, small-molecule microarray, Alexa647 label, 635 nm (AID 1127); conditions: ConA-A647 binding fluorescence, higher = more signal;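 also: z combines 667 nm emission intensity with signal-to-noise across three replicate slides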
Concanavalin-A (Canavalia ensiformis), sequence (P02866 whole entry, looked up): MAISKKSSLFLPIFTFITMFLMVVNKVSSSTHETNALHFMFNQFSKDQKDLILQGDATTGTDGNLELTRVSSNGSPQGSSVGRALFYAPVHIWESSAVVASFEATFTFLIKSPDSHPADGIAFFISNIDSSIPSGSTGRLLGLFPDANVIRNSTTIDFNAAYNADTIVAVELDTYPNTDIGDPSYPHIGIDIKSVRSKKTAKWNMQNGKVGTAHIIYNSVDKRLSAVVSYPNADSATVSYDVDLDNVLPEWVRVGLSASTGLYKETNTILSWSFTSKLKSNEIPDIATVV

Albumin (Bos taurus), sequence (P02769 whole entry, looked up): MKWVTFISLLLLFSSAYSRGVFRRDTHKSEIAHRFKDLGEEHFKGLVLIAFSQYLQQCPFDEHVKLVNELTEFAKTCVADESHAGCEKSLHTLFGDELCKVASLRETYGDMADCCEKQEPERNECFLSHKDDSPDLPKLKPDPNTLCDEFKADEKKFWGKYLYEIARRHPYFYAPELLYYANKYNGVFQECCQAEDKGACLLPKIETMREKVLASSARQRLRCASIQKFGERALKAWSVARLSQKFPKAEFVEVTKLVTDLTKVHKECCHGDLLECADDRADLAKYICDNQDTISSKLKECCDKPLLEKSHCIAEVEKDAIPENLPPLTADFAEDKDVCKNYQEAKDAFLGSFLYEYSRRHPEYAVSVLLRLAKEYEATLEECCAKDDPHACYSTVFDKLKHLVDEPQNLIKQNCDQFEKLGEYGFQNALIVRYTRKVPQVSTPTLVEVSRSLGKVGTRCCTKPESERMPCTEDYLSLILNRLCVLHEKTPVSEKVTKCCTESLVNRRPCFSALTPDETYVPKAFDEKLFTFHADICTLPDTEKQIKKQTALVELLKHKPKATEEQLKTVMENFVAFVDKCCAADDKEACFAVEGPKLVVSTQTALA

## C=CCC(OC(C)=O)[C@@H]1[C@@H](N(Cc2cc3ccccc3o2)C(=O)c2ccc(-c3ccccc3)cc2)c2cc(OCCCO)ccc2N1C(=O)Cc1ccc(OC)cc1 (stereo not given in full)
[1]
  composite z-score: 0.0787
[2]
  composite Z-score: 0.443 (inactive)
[3]
  composite z-score: -0.0189
[4]
  composite z-score: -0.14
[5]
  composite z-score: -0.284
[6]
  composite z-score: 0.401
[7]
  composite z-score: -0.237
[8]
  composite z-score: 0.0416
[9]
  composite z-score: 0.186
[10]
  composite z-score: 0.444

## Cc1cccc([C@H]2C[C@H]3C(I)=C[C@@H]2C(=O)[C@]32CO2)c1
[1]
  composite z-score: -0.883
[2]
  composite Z-score: 0.694 (inactive)
[3]
  composite z-score: -0.199
[4]
  composite z-score: -0.112
[5]
  composite z-score: 0.0705
[6]
  composite z-score: -0.55
[7]
  composite z-score: 0.466
[8]
  composite z-score: -0.5
[9]
  composite z-score: 0.645
[10]
  composite z-score: -0.478

## CCCCC(=O)N(CCN1CCOCC1)[C@@H]1CC(C(=O)NCCO)=C[C@H](Oc2c(I)cc(CO)cc2OC)[C@H]1O
[1]
  composite z-score: -0.365
[2]
  composite Z-score: -0.18 (inactive)
[3]
  composite z-score: -0.163
[4]
  composite z-score: -0.185
[5]
  composite z-score: -0.142
[6]
  composite z-score: -0.463
[7]
  composite z-score: -0.265
[8]
  composite z-score: 0.593
[9]
  composite z-score: 0.459
[10]
  composite z-score: 0.331

## CCOC(=O)C[C@H]1[C@H](OC(=O)c2ccc(-c3ccccc3)cc2)[C@@H](NC(=O)CC(C)C)c2cc(OCCCO)ccc2N1C(=O)c1ccccc1
[1]
  composite z-score: 0.506
[2]
  composite Z-score: -0.221 (inactive)
[3]
  composite z-score: -0.0057
[4]
  composite z-score: -0.124
[5]
  composite z-score: 0.108
[6]
  composite z-score: 0.806
[7]
  composite z-score: -0.2
[8]
  composite z-score: 1.03
[9]
  composite z-score: 0.0549
[10]
  composite z-score: 0.27

## COCCCNC(=O)[C@@]1(Sc2ccc(C)cc2)CC(=O)N(Cc2ccccc2Cl)[C@@H]1c1ccc(CO)cc1I
[1]
  composite z-score: 0.7
[2]
  composite Z-score: -0.0202 (inactive)
[3]
  composite z-score: -0.145
[4]
  composite z-score: -0.178
[5]
  composite z-score: 0.809
[6]
  composite z-score: 0.658
[7]
  composite z-score: -0.47
[8]
  composite z-score: -1.22
[9]
  composite z-score: -1.05
[10]
  composite z-score: -0.556

## COc1ccc([Si](C)(C)[C@H]2[C@H](CCO)O[C@@]3(C(=O)N(Cc4ccccc4)c4ccc(N5C(=O)c6ccccc6Oc6ccccc65)cc43)[C@@H]2C)cc1
[1]
  composite z-score: 0.467
[2]
  composite Z-score: -0.216 (inactive)
[3]
  composite z-score: -0.0984
[4]
  composite z-score: -0.106
[5]
  composite z-score: 0.532
[6]
  composite z-score: 1.47
[7]
  composite z-score: 0.62
[8]
  composite z-score: 0.442
[9]
  composite z-score: 0.214
[10]
  composite z-score: 0.823

## Cc1c(NC(=O)/C(C#N)=C/c2ccccc2Cl)c(=O)n(-c2ccccc2)n1C
[1]
  composite z-score: 0.942
[2]
  composite Z-score: -0.683 (inactive)
[3]
  composite z-score: -0.0048
[4]
  composite z-score: -0.011
[5]
  composite z-score: 0.704
[6]
  composite z-score: 1.08
[7]
  composite z-score: 0.237
[8]
  composite z-score: 0.247
[9]
  composite z-score: 0.107
[10]
  composite z-score: 0.996

## CCOC(=O)C1=CC[C@@H](c2ccccc2)N(S(=O)(=O)c2ccc(C)cc2)[C@H]1c1cccc(OC)c1
[1]
  composite z-score: 0.909
[2]
  composite Z-score: 1.15 (inactive)
[3]
  composite z-score: 0.199
[4]
  composite z-score: 0.137
[5]
  composite z-score: 0.422
[6]
  composite z-score: 0.899
[7]
  composite z-score: 0.0214
[8]
  composite z-score: 1.06
[9]
  composite z-score: -0.0412
[10]
  composite z-score: 0.913

## CC(C)=CCCC(C)=CC(O)C1C=CC2C(=O)N(c3ccccc3)C(=O)C2N1Nc1ccccc1F (stereo not given)
[1]
  composite z-score: 0.846
[2]
  composite Z-score: 0.0502 (inactive)
[3]
  composite z-score: 0.0258
[4]
  composite z-score: -0.186
[5]
  composite z-score: 0.662
[6]
  composite z-score: 1.3
[7]
  composite z-score: 0.561
[8]
  composite z-score: 1.13
[9]
  composite z-score: -0.308
[10]
  composite z-score: 1.14

## CCN(CC)c1ccc(N2CC=CC34O[C@@H]5C=CCCOC(=O)C5[C@H]3C(=O)N(CCO)[C@@H]4C2=O)cc1 (stereo not given in full)
[1]
  composite z-score: 0.0715
[2]
  composite Z-score: -0.296 (inactive)
[3]
  composite z-score: -0.341
[4]
  composite z-score: -0.158
[5]
  composite z-score: 0.898
[6]
  composite z-score: -0.724
[7]
  composite z-score: 0.624
[8]
  composite z-score: -0.661
[9]
  composite z-score: -0.414
[10]
  composite z-score: -2.06

## CC(C)[C@H]1NC(=O)[C@@]23C(=O)N[C@@H](Cc4ccccc4)C2[C@H](C)[C@@]2(C)O[C@H]2C3/C=C/CCC/C=C/CNC(=O)[C@H](Cc2ccccc2)NC1=O (stereo not given in full)
[1]
  composite z-score: 0.347
[2]
  composite Z-score: -0.0159 (inactive)
[3]
  composite z-score: -0.213
[4]
  composite z-score: -0.131
[5]
  composite z-score: 0.427
[6]
  composite z-score: 0.892
[7]
  composite z-score: -0.0328
[8]
  composite z-score: 0.86
[9]
  composite z-score: 0.213
[10]
  composite z-score: -0.464

## CC(=O)NCCCC[C@@H]1NC(=O)[C@H]2C[C@@H](C(=O)NCCCCCNC(=O)CS)[C@@H](c3cccc(OCCO)c3)N2C1=O
[1]
  composite z-score: 0.419
[2]
  composite Z-score: 1.98 (inactive)
[3]
  composite z-score: -0.27
[4]
  composite z-score: -0.173
[5]
  composite z-score: 0.364
[6]
  composite z-score: 2.34
[7]
  composite z-score: -0.178
[8]
  composite z-score: 0.742
[9]
  composite z-score: 0.715
[10]
  composite z-score: 0.493

## C=CCC(OC(C)=O)[C@@H]1[C@@H](N(Cc2cccc3ccccc23)C(=O)c2ccc(-c3ccccc3)cc2)c2cc(OCCCO)ccc2N1C(=O)c1ccc(-c2ccccc2)cc1 (stereo not given in full)
[1]
  composite z-score: -0.0811
[2]
  composite Z-score: -0.646 (inactive)
[3]
  composite z-score: -0.0647
[4]
  composite z-score: -0.0294
[5]
  composite z-score: 0.255
[6]
  composite z-score: 0.384
[7]
  composite z-score: 0.205
[8]
  composite z-score: -0.225
[9]
  composite z-score: -0.046
[10]
  composite z-score: -0.441

## COC(=O)[C@@]1(Cc2ccc(F)cc2)[C@H]2c3cc(C(=O)N(C)C)n(Cc4c(CO)[nH]cc(C)c4=O)c3C[C@H]2CN1C(=O)c1ccccc1
[1]
  composite z-score: 0.569
[2]
  composite Z-score: 0.266 (inactive)
[3]
  composite z-score: 0.26
[4]
  composite z-score: 0.224
[5]
  composite z-score: 0.866
[6]
  composite z-score: 0.816
[7]
  composite z-score: 1.41
[8]
  composite z-score: -0.279
[9]
  composite z-score: 0.146
[10]
  composite z-score: -0.189
